test: yeast TOR pathway CIT2-GFP reporter retest – flow cytometry, third cherry pick, single plex, confirmation (AID 504340);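 also: median GFP fluorescence over all cells with no mother versus daughter split; sample signal as a ratio to the plate DMSO mean so 100% equals DMSO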; details: S. cerevisiae CIT2-GFP strain, 3 h, at 10 µM, hits give high values;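 active = GFP response above 150% of the DMSO control; inconclusive = Under 70 cell events counted for a yeast strain; inactive = the rest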

GFP response vs DMSO, inactive:
Cn1cccc1C(=O)Nc1nc(-c2ccccn2)cs1 106%
Cc1cccc(Nc2cc(=O)[nH]c(=O)[nH]2)c1C 96.1%
CS(=O)(=O)Oc1ccc(Br)c2cccnc12 103%
Nn1cnc2c(c1=O)C1(CCCCC1)Cc1ccccc1-2 129%
COc1ccc(NC(=O)O/N=C2/CCCc3ccc(OC)cc32)cc1 104%
O=C(O)CCCCCNc1ncnc2ccc(Br)cc12 106%
CC(=O)C(CC(=O)N1CCCC1)C(=O)Nc1ccc(Cl)cc1 (stereo unspecified) 109%
CC(=O)CC(=O)Nc1ccc(C(N)=O)cc1 106%
CC(=O)NCCOc1cccc2cccnc12 104%
COC(=O)COc1c(Cl)cc(Cl)c2ccc(C)nc12 106%
Cc1cc(C)c2ccc(C(=O)O)nc2c1O 88%
C/C(=C\C(=O)c1ccccc1)Nc1ccc(O)cc1 103%
CCN(CC)C(=O)Oc1ccnc2cc(Cl)ccc12 107%
C/C(=C\C(=O)c1ccccc1)Nc1cccc(O)c1 99.3%
COc1ccccc1-c1cc(C(F)(F)F)nc(S(=O)(=O)CCCC(=O)O)n1 111%
COc1cccc(NC(=O)CC(C)=O)c1 106%
CCCOCc1ccc(O)c2ncccc12 104%
COc1ccccc1Nc1nc(NCC(C)C)nc(N)c1[N+](=O)[O-] 114%
Cn1c(=O)c2c(n3cnnc13)-c1ccccc1CC21CCCC1 106%
Cc1ccc(Nc2cc(=O)[nH]c(=O)[nH]2)cc1Cl 99.3%
CS(=O)(=O)c1nc(-c2ccc(F)cc2)cc(C(F)(F)F)n1 107%

From PubChem BioAssay AID504340 (NMMLSC, 2011)
